According to PubChem BioAssay (NCI):
Compounds without any hit were thinned out: in the full panel of roughly 79,000, 15% have a hit. The source made the active and inactive calls. Rule as the data show it: active = growth inhibition above about 70%; inactive = the rest.

Assay: NCI Yeast Anticancer Drug Screen. Data for the CLN2oe strain (AID 163);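 also: 0% = growth of vehicle-only control cultures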
Conditions: S. cerevisiae CLN2oe strain, at 1.2 µM, active compounds read high
Method in brief: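 Cells of an engineered yeast line with disturbed cell-cycle regulation are treated with compound. Inhibition of growth is then calculated relative to the vehicle-treated reference.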

SMILES | growth inhibition
CC(CN(C)C)C(=O)/C=C/c1ccc(Cl)c(Cl)c1 (stereo not given) | 3% (inactive)
CCCCCCNCCCNc1c2cc(OC)ccc2nc2cccc([N+](=O)[O-])c12 | -8% (inactive)
NC(=S)N1N=C2c3ccccc3CC[C@H]2[C@@H]1c1ccc(Cl)cc1 | -6% (inactive)
C/C(=N/NC(=S)Nc1ccccc1C)c1ccccn1 | -8% (inactive)
O=C1/C(=C/c2ccc(Cl)c(Cl)c2)CNC/C1=C\c1ccc(Cl)c(Cl)c1 | 15% (inactive)
CC(C)OP(=O)(OC(C)C)C(=NCCO)NNc1ccc([N+](=O)[O-])cc1 | -17% (inactive)
N#CCC(=O)N/N=C(\c1ccccc1)C(c1ccccc1)C1(O)C(=O)Nc2c(Cl)ccc(Cl)c21 (stereo not given) | -1% (inactive)
CC(C)(CN1CCCCC1)C(=O)CC(SCCS(=O)(=O)O)c1ccccc1 (stereo not given) | -6% (inactive)
CCCCN(CCCC)c1ccc(N=Nc2ccc(S(=O)(=O)O)cc2)cc1 | 12% (inactive)
c1ccc2nc3c(nc2c1)sc1ccccc13 | -2% (inactive)
O=C1c2ccccc2-c2ccc(N=Cc3ccccc3)cc21 | -7% (inactive)
CNC(=S)N/N=C(/C)CCC/C(C)=N/NC(=S)NC | 80% (active)
Nc1ccc(/C=C/c2ccc3cccnc3c2)cc1 | 2% (inactive)
COc1ccc2c3c1OC(C)C31CC(=O)CCC1CC2 (stereo not given) | -2% (inactive)
CCOC(=O)Nc1ccc(C)c(NC(=O)OCC)c1 | 9% (inactive)
O=C(c1cc(=O)c2ccc(O)cc2o1)c1ccc(Cl)cc1Cl | -23% (inactive)
CCCNC(=O)OCc1c(COC(=O)NCCC)c(-c2ccc(Cl)c(Cl)c2)n2c1CCC2 | 0% (inactive)
O=C(Cc1ccccc1)NN1C(=O)C(Cl)C1c1cc(Br)cc(Br)c1O (stereo not given) | -6% (inactive)
CCOC(=O)C(Cc1c2ccccc2cc2ccccc12)(NC(C)=O)C(=O)OCC | -3% (inactive)
O=[N+]([O-])/C=C/c1cc2ccc3ccccc3c2[nH]1 | 0% (inactive)
O=S1(=O)CCC2=CC(C(F)(F)F)=CC(C(F)(F)F)=CN21 | 25% (inactive)
O=C(Cc1ccccc1)NNc1nc(NNC(=O)c2ccncc2)nc(Nc2ccc([N+](=O)[O-])cc2)n1 | -8% (inactive)
CCCCS/C(=C(/C#N)C(N)=O)c1cc2c([nH]1)CCCC2 | -21% (inactive)
O=C(O)c1ccccc1C(=O)OC1CCc2ccccc2C1 (stereo not given) | -10% (inactive)
CCOC(=O)/C(=C\c1cccc(C)c1)C(C)=O | 11% (inactive)
NC(=S)N/N=C1\c2ccccc2CCC1CCC1(O)CCc2ccccc2C1=O (stereo not given) | 38% (inactive)
Cc1cccc2c(Cl)c3cccc(C)c3nc12 | -5% (inactive)
CC(C)OC(=O)NNc1c(Cl)cc(Cl)cc1Cl | 1% (inactive)
N#CSCC1COc2ccccc2O1 (stereo not given) | -11% (inactive)
CC1=NN(C(=O)c2ccccc2O)C(=O)/C1=C/c1ccco1 | 6% (inactive)
